Source: PubChem BioAssay AID1850 (Southern Research Specialized Biocontainment Screening …, 2009)
In all, about 310,000 compounds went through this assay and about 1,000 (0.32%) were called active. The rule behind the calls is not given here. Only a sample is shown. Measured potencies and affinities stand elsewhere.

Test: Inhibition of PhoP regulon, Salmonella typhi GFP reporter cells, confirmation, 4 h (AID 1850);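 note: 0% = induced wells with vehicle and 100% = uninduced wells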
Details: Salmonella Typhi PhoP-promoter GFP reporter, fluorescence, at 50 µM, hits give high values

SMILES	inhibition
CC(C)CN(Cc1cc(=O)oc2cc3c(cc12)CCCC3)CC(C)C	3.63% (inactive)
CCOc1ncccc1C(=O)OCCN1C(=O)c2ccccc2C1=O	7.33% (inactive)
O=C(NNS(=O)(=O)c1ccccc1)c1cccc([N+](=O)[O-])c1	-3.37% (inactive)
Cc1ccc(S(=O)(=O)NCc2cccnc2)c(C)c1	0.7% (inactive)
COc1ccc(-c2nc3n(c(=O)c2C#N)CCS3)cc1	2% (inactive)
CCCNS(=O)(=O)c1cc2c3c(c1)C(C)C(=O)N3CCC2 (stereo unspecified)	8.86% (inactive)
CC(=O)c1ccc(NC(=S)N2CCN(CCO)CC2)cc1	5.45% (inactive)
Cc1cc(C)c(C(N)=O)c(NCCc2ccccc2)n1	-2.71% (inactive)
c1ccc(-c2nnc(CSc3nc4ccccc4[nH]3)o2)cc1	-20.5% (inactive)
CC1CCCCN1C(=O)c1ccc(NC(=O)c2ccccc2Cl)cc1 (stereo unspecified)	3.28% (inactive)
O=C(CCc1ccccc1)NNC(=O)c1ccccc1Cl	3.05% (inactive)
O=C(NC(=S)NNC(=O)c1ccccc1O)c1ccccc1	4.34% (inactive)
O=C(NNC(=S)Nc1ccccc1)c1ccc(O)cc1	9.42% (inactive)
O=C(CCc1ccccc1)NNC(=O)CCc1ccccc1	-2.48% (inactive)
c1ccc(C[C@H]2CNCCN2CC2(c3ccccc3)CC2)cc1	-6.5% (inactive)
Cc1cc2oc(C(=O)NCc3ccccc3)cc(=O)c2cc1C	-12.8% (inactive)
CC1=NNC(=O)/C1=C\c1cn(-c2ccccc2)nc1-c1ccccc1	10.4% (inactive)
CC1=C(C(=O)Nc2ccc(C)cc2C)C(c2cccs2)NC(=S)N1 (stereo unspecified)	2.73% (inactive)
O=C(Nc1ccccc1)N1CCCN(Cc2ccccc2F)C1	14% (inactive)
O=C(Nc1ccc(Cl)cc1)N1CCCN(Cc2ccc(F)cc2)C1	0.26% (inactive)
CC1CN(c2oc(-c3ccco3)nc2C#N)CC(C)O1 (stereo unspecified)	6.8% (inactive)
C/C(=N\N=C(N)N)c1cccc(Cl)c1	9.67% (inactive)
C/C(=N\N=C(N)N)c1ccc(Cl)cc1	-0.0633% (inactive)
O=C(CNS(=O)(=O)c1ccccc1)N1CCc2ccccc2C1	-1% (inactive)
Cn1c(=O)c2c(nc(NCC3CCCO3)n2Cc2cccc(Br)c2)n(C)c1=O (stereo unspecified)	2.34% (inactive)
CN(C)S(=O)(=O)N1CCN(c2ccc([N+](=O)[O-])c(NC3CC3)c2)CC1	-5.83% (inactive)

SMILES	inhibition
CCCCCCCCCC[n+]1cccc(C(=O)N(CC)CC)c1	8.08% (inactive)
CCCCCCCC[n+]1cccc(C(=O)N(CC)CC)c1	-7.45% (inactive)
CC(C)(C)C(=O)C[n+]1ccc(C(N)=O)cc1	-7.77% (inactive)
CCN(CC)C(=O)C[n+]1ccc(C(N)=O)cc1	-3.67% (inactive)
NC(=O)C[n+]1ccc(/C=N/O)cc1	-7.01% (inactive)
CN(C)C(=O)C[n+]1ccc(/C=N/O)cc1	-5.57% (inactive)
O=C(c1ccc(F)cc1)N1CCN(C2CC3CCC2C3)CC1 (stereo unspecified)	-3.63% (inactive)
O=C(Nc1ccc2ccccc2n1)c1ccccc1Br	-4.26% (inactive)
CCC(C)NC(=O)CCC(=O)NNc1nc2ccccc2c2nc(C)nn12 (stereo unspecified)	10.9% (inactive)
CCn1cc(NC(=O)CCl)c(C)n1	-1.91% (inactive)
CC(C)(C)OC(=O)N1CCC(c2c(C(=O)NCC3CCN(C4CCCC4)C3)cnn2-c2ccccc2)CC1 (stereo unspecified)	4.93% (inactive)
Oc1ccccc1/C=N/Nc1nccnc1Cl	-1.82% (inactive)
Oc1ccc(/C=N/Nc2nccnc2Cl)cc1	-3.22% (inactive)
O=C(COc1ccc(Br)cc1)N(Cc1ccccc1)c1ccccn1	12.3% (inactive)
COc1ccc(NC(=O)CSCC(=O)N(C)CC(=O)Nc2ccc(Cl)c(C(F)(F)F)c2)cc1	5.95% (inactive)
O=C(CCN1C(=O)c2ccccc2S1(=O)=O)N1CCN(c2cccc(Cl)c2)CC1	0.17% (inactive)
COc1cc(/C=N/NC(=O)c2cccnc2)ccc1OC(=O)c1ccc([N+](=O)[O-])cc1	5.86% (inactive)
COc1cc(/C=N/NC(=O)c2ccc(C)nc2)cc([N+](=O)[O-])c1O	2.56% (inactive)
O=C(N/N=C/c1cc([N+](=O)[O-])ccc1O)Nc1ccccc1	17.7% (inactive)
COc1cc([N+](=O)[O-])cc(/C=N/NC(=O)c2ccc(C)nc2)c1O	18.7% (inactive)
COc1cc([N+](=O)[O-])cc(/C=N/NC(=O)c2cncc(Br)c2)c1O	12.7% (inactive)
O=C(N/N=C/c1ccc(O)c([N+](=O)[O-])c1)C(O)(c1ccccc1)c1ccccc1	4.8% (inactive)
O=C(N/N=C/c1cccc([N+](=O)[O-])c1O)C(O)(c1ccccc1)c1ccccc1	2.48% (inactive)
COc1cc([N+](=O)[O-])cc(/C=N/NC(=O)c2cc(C)nc3ccccc23)c1O	21.1% (inactive)
CCc1ccc(NC(=S)N(CCCN2CCN(C)CC2)Cc2cccs2)cc1	0.49% (inactive)
